# The list is not random: actives were taken first. Their share in the collection is about 7.5%.
# Rab9 promoter act – activates the Rab9 promoter. Huh7 Rab9 promoter-luciferase reporter, luminescence, 24 h. Potency, µM (series often up to 9.22 µM), for inactives: at the highest dose activation, negative = inhibition, hits mostly activators. actives 2.8% (n = 320,000). AID 485297; note: % of control where 0% means no effect; nearly all actives have a fitted effect of over 60% in size
#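 Promoter activation is measured as luciferase luminescence in Huh7 cells stably transfected with a Rab9 promoter–luciferase construct, following 24 h compound exposure at 37 °C and 10 min reagent incubation at ambient temperature.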
# NPC1 promoter act – NPC1 promoter activation; Huh7 NPC1 promoter luciferase reporter, 24 h; Potency, µM (highest dose often 9.22 µM), for inactives: top-dose activation, hits mostly activators; actives 2.4% (n = 320,000); note: % of control where 0% means no effect; nearly all actives have a fitted effect of over 60% in size
#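 Huh7 reporter cells (NPC1 promoter driving luciferase) are dosed with compound for 24 h at 37 °C, 5% CO2; luciferase detection reagent is then added and luminescence measured after 10 min at ambient temperature.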
# ELG1 genotox – inducers of genotoxicity in HEK293T ELG1-luciferase cells | HEK293T ELG1-luciferase reporter, luminescence, 16 h | Potency, µM (doses to about 46 µM), for inactives: at the highest dose activity change, positive = activation, hits mostly activators | actives 1.3% (n = 330,000) | AID 504466; note: % of control where 0% means no effect; nearly all actives have a fitted effect of over 60% in size
#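 Genotoxic stress is detected as increased luminescence from luciferase-tagged ELG1 in HEK293T cells, measured with ONE-Glo after a 16 hr treatment at 37 °C.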
# Luc counter – counter-screen: inhibitors of Kinase-Glo firefly luciferase; AID 1379; Potency, µM (top dose mostly 38.3 µM), inactives show at the top dose activity change, negative = inhibition, hits mostly inhibitors; actives 0.28% (n = 200,000); Kinase-Glo luciferase, ATP luminescence, 8 min; note: % is set by controls: 0 for no effect and ±100 for the full control effect; nearly all actives have a fitted effect of over 60% in size
#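 Luminescence was the read-out, taken after 8-minute incubation at ambient temperature. Luciferase turned over luciferin with 10 uM ATP in imidazole pH 7.2 buffer containing KCl, MgCl2, Tween 20 and BSA.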
# SMN2 splice up – increases expression of the SMN2 splice variant | HEK293 SMN2-luciferase splicing reporter, luminescence, 30-36 h | Potency, µM (top dose mostly 46.1 µM), without a hit: top-dose activity change, positive = activation, most hits filed as activators | actives 2.8% (n = 210,000) | AID 1458; note: % of control where 0% means no effect; nearly all actives have a fitted effect of over 55% in size
#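 HEK293 cells carry an SMN2 […]–luciferase reporter in which exon 7 inclusion puts luciferase in frame. Cells were plated 10-12 h before compound addition, then incubated 30-36 h at 37C. ONE-Glo luminescence was read; sodium butyrate at 4.5 mM final served as control.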
# FLuc modulator – inhibits or activates purified firefly luciferase, miR-21 counter-screen; P08659; purified FLuc, Km substrates, luminescence inhibition; Potency, µM (top dose mostly 57.5 µM), for inactives: at the top dose activity change, negative = inhibition, most hits filed as inhibitors; actives 6.9% (n = 360,000);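 note: plate controls were vehicle for no effect and reference inhibitor for full effect; nearly all actives have a fitted effect of over 55% in size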
# Target sequence (P08659 whole entry, looked up): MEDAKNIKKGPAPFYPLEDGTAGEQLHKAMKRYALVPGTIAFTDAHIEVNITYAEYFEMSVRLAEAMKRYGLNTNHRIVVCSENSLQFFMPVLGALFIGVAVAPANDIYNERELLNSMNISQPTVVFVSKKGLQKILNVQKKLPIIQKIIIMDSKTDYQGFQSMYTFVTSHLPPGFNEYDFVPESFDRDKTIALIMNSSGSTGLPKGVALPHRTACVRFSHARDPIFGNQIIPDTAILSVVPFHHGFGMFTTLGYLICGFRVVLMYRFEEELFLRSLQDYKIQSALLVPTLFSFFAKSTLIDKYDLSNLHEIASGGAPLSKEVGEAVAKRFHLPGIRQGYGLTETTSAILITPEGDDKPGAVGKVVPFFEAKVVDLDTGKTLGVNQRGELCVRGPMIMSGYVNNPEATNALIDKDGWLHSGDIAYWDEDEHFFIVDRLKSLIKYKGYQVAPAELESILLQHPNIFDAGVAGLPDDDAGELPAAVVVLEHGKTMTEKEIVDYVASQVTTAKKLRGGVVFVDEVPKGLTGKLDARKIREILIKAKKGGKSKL
#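 Biochemical qHTS of compounds, final roughly 60 µM downward over six points, against 10 nM purified firefly luciferase using Km concentrations of substrates (10 uM D-luciferin, 10 uM ATP) in Tris acetate pH 7.5 buffer; luminescence output.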
# An asterisk follows results filed as active; ? = inconclusive; . = no result shown; [ ] = remark or other dose. Calls come from the whole dose curve; as a rule, active = well fitted curve in the direction sought with a large enough effect; inconclusive = small, poorly fitted or top-dose-only effect, or another doubt; inactive = no such curve, though single readings can be large; an effect the other way counts as inactive or inconclusive. Potency is the fitted concentration of half-maximal effect.
SMILES,Rab9 promoter act,NPC1 promoter act,ELG1 genotox,Luc counter,SMN2 splice up,FLuc modulator
COc1ccc(-c2cn3c(n2)sc2cc(C(=O)NCCc4ccccc4)ccc23)cc1,.,.,.,.,.,-12.8%
C=CCSc1nnc(-c2ccc(Cl)cc2Cl)o1,0.447µM*,0.708µM*,?,7.9%,?,1.35µM*
CCOc1ccccc1N(C)C(=O)C1CCCN(c2ncnc3onc(-c4ccc(F)cc4)c23)C1 (stereo not drawn),.,.,.,.,.,3.0%
O=C(COC(=O)C12CC3CC(CC(O)(C3)C1)C2)Nc1ccc(Cl)cc1F,1.26µM*,?,?,.,.,7.57µM*
COc1ccc2nc(C)cc(N/N=C/c3cccc(OC)c3O)c2c1,-0.2%,-3.6%,4.7%,.,.,16.9µM*
O=C(O)C(=O)Nc1nc(-c2ccc3c(c2)OCCO3)cs1,1.9%,-2.3%,15.8%,.,.,9.53µM*
O=C(c1ccco1)N1CCC2(CC1)CCN(c1ccncc1)CC2,.,.,.,-0.3%,-43.4%,.
CN(Cc1ccccc1)Cn1ccnc1,.,.,.,-3.1%[7.66 µM],-2.2%[9.22 µM],.
O=C(NC1CC1)c1cc(-c2cccs2)on1,.,.,.,.,.,10.7µM*
COc1cccc(CNC(=O)c2cccc(N3CCCS3(=O)=O)c2)c1,.,.,.,.,.,-3.5%
COc1cccc(NC(=O)Nc2nccc(C)n2)c1,0.562µM*,1.26µM*,?,.,.,1.2µM*
Cc1cc2c([nH]c3ccccc32)c2c1OC(C)(C)C=C2,3.16µM*,3.16µM*,?,.,.,10.7µM*
COc1ccc(CNC(=O)C[C@H]2C[C@H](C(=O)N3CCCCC3)[C@@]3(CCc4ccccc4)c4[nH]c5ccc(Cl)cc5c4CCN3C2=O)cc1OC,.,.,-8.3%,.,.,.
Cc1cc(NC(=S)NC(=O)C2CC2)ccc1Br,21.5%,-12.7%,3.8%,.,.,23.9µM*
CCOC(=O)N1CCc2c(sc(NCc3ccc(OC)c(OC)c3OC)c2C(=O)Nc2ccc(OC)cc2OC)C1,.,.,.,.,.,15.1µM*
C=CCNC(=O)/C(C#N)=C/c1ccccc1Cl,0.7%,-1.0%,8.3%,-0.2%,-0.8%,?
O=C(NN1C(=O)/C(=C/c2cccs2)SC1=S)c1ccccc1,-4.5%,-1.8%,-1.4%,3.3%,-6.1%,0.4%
COc1ccc(Nc2ncnc3c2nc2n3CCCCC2)cc1,.,.,.,.,.,16.9µM*
Cc1csc(NC(=O)c2cnc3ccccc3n2)n1,?,?,?,.,.,2.39µM*
NS(=O)(=O)c1cccc(NC(=O)CCSc2ccccc2Cl)c1,?,?,?,-3.6%,?,16.9µM*
CCc1nn(CC(=O)NCc2ccco2)c(=O)c2cc3c(OC)cccc3n12,.,.,.,.,-2.1%,-3.0%
Cc1c(/C=N\NC(=O)c2csc3ccccc23)cnn1C,14.8%,1.7%,7.8%,-0.9%,-2.3%,?
Nc1ccccc1-c1nc2ccccc2[nH]c1=O,?,?,6.6%,.,.,23.9µM*
Cn1ccc(-c2cc(C(=O)O)c3ccccc3n2)n1,0.9%,-2.6%,0.4%,-9.0%,6.2%,?
CCCCCCC[C@@H](C/C=C/CCC(=O)N(C)C/C(=C/Cl)C/C(=C\C(=O)N1C[C@H](O)CC1=O)OC)OC,.,.,-10.7%,.,.,.
CCOc1cccc(C(=O)Nc2ccc(S(=O)(=O)Nc3cc(C)on3)cc2)c1,-1.2%,0.8%,6.3%,.,.,?
Cc1cc(=O)n(Cc2cccc(F)c2)c2c1c(C)nn2-c1cccc(F)c1,.,.,.,.,.,-6.2%
COc1cc([N+](=O)[O-])ccc1NC(=O)CCCOc1ccccc1,0.6%,0.7%,1.4%,7.2%,6.4%,-1.2%
COc1ccc2cc(-c3nc(Cl)c4c5c(sc4n3)CCCC5)c(=O)oc2c1,.,.,.,.,2.6%,?
